Source: PubChem BioAssay
An excerpt weighted towards active compounds, which were near 18% of everything screened.
PLK1 PBD block: inhibitors of human PLK1 polo-box domain binding. 360,000 compounds, 2.8% hits. AID 720504. Potency, µM, for inactives: max response, negative = inhibition, usual class: inhibitors. Plk1 PBD binding of FITC phosphopeptide, fluorescence polarization; note: series mostly up to about 57 µM; nearly all actives have a fitted effect of over 65% in size
VDR inh: blocks the human vitamin D receptor; 400,000 compounds, 0.93% hits; VDR-SRC2-3 peptide fluorescence polarization, 2 h; Potency, µM, for inactives: max response, negative = inhibition, most hits filed as inhibitors
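Fluorescence polarization assay of small-molecule disruption of VDR binding to coregulator peptide SRC2-3. Compounds and controls pin-transferred, then read after 2 h incubation at ambient room temperature.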
DT40 TDP1 no CPT: qHTS for Inhibitors of human tyrosyl-DNA phosphodiesterase 1 (TDP1): qHTS in cells in absence of CPT; DT40 Tdp1-/- hTDP1 cells, no CPT, ATP luminescence, 48 h; Potency, µM (doses to about 46.2 µM), for inactives: top-dose activity change, negative = growth inhibition, actives largely listed as inhibitors; 420,000 compounds, 15% hits; note: nearly all actives have a fitted effect of over 55% in size
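Seeded 400 DT40-hTDP1 cells/well (vehicle DMSO, no 20 nM CPT); pinned compounds; ≥48 hr at 37 °C; CellTiter-Glo luminescence as viability measure.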
TDP1 block: inhibitors of human tyrosyl-DNA phosphodiesterase TDP1. Potency, µM (titrated, usually from 130 µM), inactives show at the top dose activity change, negative = inhibition, most hits filed as inhibitors. recombinant TDP1, AlphaScreen DNA substrate cleavage. 350,000 compounds, 0.28% hits; note: nearly all actives have a fitted effect of over 40% in size
Target sequence (Q9NUW8 whole entry, looked up): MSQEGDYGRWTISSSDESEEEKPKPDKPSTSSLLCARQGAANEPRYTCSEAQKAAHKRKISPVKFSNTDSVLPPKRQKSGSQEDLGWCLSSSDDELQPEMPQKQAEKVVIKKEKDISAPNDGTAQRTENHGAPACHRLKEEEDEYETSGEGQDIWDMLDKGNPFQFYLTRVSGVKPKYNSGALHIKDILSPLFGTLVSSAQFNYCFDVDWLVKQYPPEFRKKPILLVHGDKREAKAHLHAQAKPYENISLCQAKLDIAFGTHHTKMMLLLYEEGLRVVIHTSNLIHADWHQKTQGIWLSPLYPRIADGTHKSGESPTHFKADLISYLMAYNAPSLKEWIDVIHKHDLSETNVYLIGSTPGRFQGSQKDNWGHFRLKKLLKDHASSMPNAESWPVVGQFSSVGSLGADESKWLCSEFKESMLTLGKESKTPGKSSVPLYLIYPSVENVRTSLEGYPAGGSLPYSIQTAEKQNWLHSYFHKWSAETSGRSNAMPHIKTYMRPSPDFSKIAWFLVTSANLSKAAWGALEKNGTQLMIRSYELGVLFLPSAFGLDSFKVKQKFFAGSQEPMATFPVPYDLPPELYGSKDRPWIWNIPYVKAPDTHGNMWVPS
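Tdp1 1 nM final; 15 min RT w/ cpd; substrate 15 nM, 5 min; beads 10 ug/ml, 10 min; AlphaScreen read. Neg ctrl: no enzyme.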
TDP1 cell CPT: growth inhibition of DT40 Tdp1-/-;hTDP1 cells with camptothecin (screen for TDP1 inhibitors) | chicken DT40 Tdp1-/-;hTDP1 cells + 20 nM CPT, ATP luminescence, 48 h | 420,000 compounds, 12% hits | Potency, µM (doses to about 46.2 µM), for inactives: top-dose activity change, negative = growth inhibition, actives largely listed as inhibitors; note: nearly all actives have a fitted effect of over 55% in size
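Chicken DT40 Tdp1-/- cells complemented with human TDP1, 400 cells/well, exposed to compounds plus 20 nM camptothecin for at least 48 h at 37 C; viability read as ATP content by CellTiter-Glo luminescence.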
GCN5L2 inh: inhibitors of human GCN5L2 histone acetyltransferase. GCN5L2 HAT assay, ThioGlo1 CoA-SH fluorescence. Potency, µM (doses to about 58.9 µM), for the others: at the highest dose activity change, negative = inhibition, hits mostly inhibitors. Q92830. 390,000 compounds, 0.21% hits
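Free CoA generated was detected with ThioGlo1 (50uM) fluorescence at Ex340nm/Em540nm, read immediately and after 20 min at room temperature. Enzyme, 20 nM in HEPES pH 7.5 buffer, saw compounds 15 min before adding 75uM H3(1-25) peptide and 70uM acetyl-CoA.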
* = called active by the depositor; u = inconclusive; x = no result given; [ ] = another dose, or the depositor's remark. Calls come from the whole dose curve; as a rule, active = well fitted curve in the direction sought with a large enough effect; inconclusive = small, poorly fitted or top-dose-only effect, or another doubt; inactive = no such curve, though single readings can be large; an effect the other way counts as inactive or inconclusive. % is set by controls: 0 for no effect and ±100 for the full control effect; potency is the fitted concentration of half-maximal effect.

SMILES	PLK1 PBD block	VDR inh	DT40 TDP1 no CPT	TDP1 block	TDP1 cell CPT	GCN5L2 inh
Cc1cc(C)n(CCCNC(=O)C2CC(=O)N(Cc3ccccc3)C2)n1 (stereo unspecified)	2.7%	-13.6%	-3.0%	0.2%	21.2%	-1.1%
COc1ccc(Oc2ncc3nc(-c4ccc(F)cc4)c(=O)n(C[C@H]4CCCO4)c3n2)cc1	x	1.0%	-5.4%	x	4.7%	-17.3%
CCC(CC)NCC(O)COc1ccc(Br)cc1 (stereo unspecified)	-5.5%	-18.5%	20.6µM*	x	u	-1.1%
CC[N+](CC)(CC#Cc1ccccc1)CC#Cc1ccccc1	-4.8%	2.9%	2.06µM*	4.8%	2.59µM*	0.4%
Cc1ccc(-c2nc3c(Cl)cc(C(F)(F)F)cn3c2Cc2ccccc2)cc1	5.3%	x	u	x	u	x
Cc1ccc(C(C)(C)c2ccc(C)cc2)cc1	x	5.5%	7.8%	x	2.8%	4.8%
COc1ccc(/C=C/C(=O)Nc2ccc3nc4c(c(Nc5ccc(OC)c(OC)c5)c3c2)CCCC4)cc1	x	53.4%	4.61µM*	11.8%	3.66µM*	-17.8%
C[C@H](CO)N1C[C@H](C)[C@@H](CN(C)C(=O)NC2CCCCC2)Oc2ccc(NC(=O)C3CCCCC3)cc2C1=O	-11.6%	-10.4%	-17.1%	1.4%	12.7%	-4.1%
CC1=C(C(=O)NC2CCCc3c2cnn3-c2ccc(F)cc2F)OCCO1 (stereo unspecified)	-10.8%	-1.4%	4.11µM*	2.2%	20.6µM*	0.4%
CC(OC(=O)C1CCCCC1)C(=O)Nc1ccc(S(N)(=O)=O)cc1 (stereo unspecified)	4.3%	17.3%	-3.6%	0.9%	-1.5%	-2.2%
Oc1ccc(N2CCN(C(=S)NCCc3ccccc3)CC2)cc1	-28.6%	-8.2%	8.2µM*	-2.0%	6.51µM*	0.4%
CCN(C(=O)COC(=O)c1c2c(nc3ccccc13)/C(=C/c1ccccc1)CC(C)C2)C1CCS(=O)(=O)C1 (stereo unspecified)	0.5%	-8.9%	13µM*	4.7%	u	-10.6%
CCCOc1ccc(C(=O)C(c2ccccc2)N2CCOCC2)cc1 (stereo unspecified)	-7.5%	-3.7%	u	-6.7%	u	-3.7%
Cc1cccc(NC(=O)Cn2cc(C(=O)C3CC3)c3ccccc32)c1C	-6.4%	3.2%	-8.3%	5.8%[0.0935 µM]	-0.6%	-1.1%
COc1ccc(-c2cc(C(F)(F)F)nc(S(=O)(=O)CCCC(=O)Nc3cc(C)on3)n2)cc1OC	-25.3%	u	1.16µM*	5.1%	0.731µM*	-5.8%
CC(=O)OC1(C)C=Cc2ccccc2C1=NS(=O)(=O)c1ccccc1 (stereo unspecified)	-12.7%	x	23.1µM*	x	u	x
CCCCn1c(N)c(N(CCOC)C(=O)c2cc(C)oc2C)c(=O)[nH]c1=O	-2.7%	-14.2%	1.1%	5.8%	6.5%	-1.1%
COc1cc(=O)n2c(c1C(=O)NC(C)c1ccco1)CCN(Cc1cc(C)ccc1C)CC2 (stereo unspecified)	x	x	-16.8%	x	-4.7%[9.04 µM]	x
CC(=O)Nc1ccc(NC(=O)c2c(C)nn(Cc3ccccc3Cl)c2C)cc1	-6.8%	29.8%	-2.0%	3.9%	5.5%	-2.4%
CC1(C)CC2CC(C)(CN2C(=O)c2cc(-c3ccc(O)cc3)on2)C1 (stereo unspecified)	-1.6%	-7.6%	u	13.2%	-13.9%	-12.0%
Cc1[nH]n(-c2ccccc2)c(=O)c1/C=N/N1CCOCC1	-10.3%	6.7%	-0.5%	x	-14.1%	-3.1%
CC1=C(C#N)C(/C=N/OCc2ccc(F)cc2Cl)CC(=O)N1 (stereo unspecified)	29.9µM*	u	u	2.9%	u	0.0%
COc1cc(/C=C2\COC/C(=C\c3ccc(O)c(OC)c3)C2=O)ccc1O	-2.1%	u	3.26µM*	8.6%	3.26µM*	-7.6%
Cc1ccc(C(=O)N[C@H](C(=O)NC2CCCCC2)C(C)C)cc1	4.1%	-4.4%	-23.5%	-0.3%	-25.8%	-9.3%
COCC(C)NC(=S)Nc1ccccc1[N+](=O)[O-] (stereo unspecified)	u	-15.3%	-8.2%	1.8%	-26.9%	-9.2%
SMILES	PLK1 PBD block	VDR inh	DT40 TDP1 no CPT	TDP1 block	TDP1 cell CPT	GCN5L2 inh
CCOC(=O)c1c(NC(=O)C2c3ccccc3Oc3ccccc32)sc(C)c1C	x	-3.8%	20.6µM*	2.1%	u	-7.8%
COc1cc(OC)c(-c2nnc3n(CCc4ccccc4)c(=O)c4ccccc4n23)cc1OC	x	x	x	0.6%	x	-11.9%
CCC(=O)Nc1cc(-c2cccc(C)c2)nn1-c1ccccc1	x	8.6%	u	2.7%	u	-22.0%
COc1ccc(C2NCCc3c2[nH]c2ccccc32)cc1COc1ccc(F)cc1 (stereo unspecified)	-14.5%	-4.6%	20.6µM*	x	u	-1.5%
O=C(c1ccncc1)N1CCC2(CC1)CN(c1ccc(-c3ccccc3)cc1)C2	x	-18.1%	7.31µM*	x	u	1.2%
COc1ccc(Nc2c3c(nc4ccc(NC(=O)/C=C/c5cc(OC)c(OC)c(OC)c5)cc24)CCCC3)cc1OC	x	29.8%	1.84µM*	11.8%	1.03µM*	-25.5%
COc1ccc(CNc2ccnc(-c3ccccc3Cl)n2)c(OC)c1	x	-5.5%	23.1µM*	x	u	-28.5%
C[C@@H]1CN(C2CCN(Cc3nc(C(c4ccccc4)c4ccccc4)no3)CC2)C[C@H](C)O1	-8.4%	19.4%	u	5.6%	-11.4%	0.3%
CCC(Sc1ccc(Cl)cc1)C(=O)Nc1nnc(-c2cccc([N+](=O)[O-])c2)s1 (stereo unspecified)	-10.7%	13.3%	13µM*	2.6%	u	0.6%
O=C(O)CC1NC(=S)N(c2ccccc2)C1=O (stereo unspecified)	-15.0%	-3.6%	-14.0%	-2.1%	-16.6%	-3.5%
C[N+](C)(C)CCN(Cc1ccc(Cl)cc1)c1ccccn1	0.9%	7.0%	16.4µM*	1.0%	18.4µM*	-12.2%
CCCCn1c(SCC(=O)Nc2cc(C(F)(F)F)cc(C(F)(F)F)c2)nnc1C(CC)N(C)C (stereo unspecified)	1.3%	-3.1%	20.6µM*	5.4%	23.1µM*	-13.6%
COc1ccc(S(=O)(=O)c2c(Nc3cccc(C)c3C)sc(C(=O)c3ccccc3)c2N)cc1	x	5.7%	3.26µM*	0.0%	2.91µM*	-3.0%
COc1cccc(CNC(=O)c2cc3c(s2)-c2c(C)cccc2OC3)c1	x	-2.5%	u	-6.8%	u	-15.1%
Cc1cc(C)c2c(=O)c3c(oc2c1)C(=O)N(CCCOC(C)C)C3c1ccccc1F (stereo unspecified)	x	0.8%	u	-2.3%	4.7%	-0.7%
CC1=NN(c2ccccc2)C(=O)C1N=Nc1ccccc1 (stereo unspecified)	-1.6%	-7.8%	-20.9%	8.0%	6.8%	-1.6%
